The list is not random: actives were taken first. Their share in the collection is about 3.8%.
Mtb hypoxia inh – PubChem AID 1159583. fluorescence inhibition, % (no concentration beside the values). hit rate 0.1% among 300,000. M. tuberculosis hypoxia-regulated fluorescent reporter, fluorescence; in the data active = fluorescence inhibition mostly above about 23%, no sharp cut-off; inactive = mostly below about 17%
FBA Mtb inh – Mtb FBA enzyme inhibitors, primary screen, biochemical, fluorescence, strain H37Rv | Fructose-bisphosphate aldolase (Mycobacterium tuberculosis (strain ATCC 25618 / H37Rv)), … | hit rate 2.3% among 360,000 | AID 588726, 2011 | purified M. tuberculosis FBA, fluorescence read-out | inhibition, % at 1 µM; in the data active = inhibition above about 27%
Target sequence (P9WQA3 whole entry, looked up): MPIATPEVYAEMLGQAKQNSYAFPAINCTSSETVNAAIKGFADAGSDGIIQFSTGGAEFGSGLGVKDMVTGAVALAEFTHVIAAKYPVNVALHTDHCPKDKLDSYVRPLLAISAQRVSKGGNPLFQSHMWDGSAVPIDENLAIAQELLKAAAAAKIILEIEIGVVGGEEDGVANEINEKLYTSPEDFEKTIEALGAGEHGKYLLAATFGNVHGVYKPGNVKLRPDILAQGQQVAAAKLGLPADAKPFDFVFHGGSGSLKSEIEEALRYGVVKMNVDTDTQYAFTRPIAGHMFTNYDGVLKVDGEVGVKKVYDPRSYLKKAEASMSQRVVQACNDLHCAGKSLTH
PrPC TRFRET – inhibitors of human cell surface prion protein PrPC, primary screen, cell-based, TR-FRET. TR-FRET read-out. inhibition, % at 13.8 µM. AID 720596, 2013. hit rate 0.43% among 370,000; in the data active = inhibition above about 24%
PrP 5UTR inh – inhibition of PrP 5' UTR reporter expression. AID 488862, 2010. cell-based PrP 5' UTR mRNA reporter, plate reader. hit rate 0.35% among 340,000. inhibition, % (concentration not given with the values); in the data active = inhibition above about 52%
Y pestis TopoI – Yersinia pestis topoisomerase I inhibitors, primary screen, biochemical, cleavage product accumulation, plate reader, single point; Y. pestis Topo-I cleavage product accumulation; activity, % at 10 µM; hit rate 0.064% among 360,000; AID 504884, 2011; in the data active = activity above about 50%, passing the limit was not always enough; inconclusive = no clear call, values can overlap the other calls
GDH-TPI inh – GDH-TPI coupling enzyme inhibitors, primary screen, artefact control for M. tuberculosis FBA inhibitor project, biochemical, absorbance, full deck; inhibition, % at 4.8 µM; GDH-TPI coupled enzyme counterscreen, NADH absorbance; hit rate 1.2% among 360,000; AID 588335, 2011; in the data active = inhibition above about 30%
PrP UTR cherry – prion 5' UTR mRNA inhibition, cherry-pick retest; AID 504592, 2011; shares compounds with PrP 5UTR inh; cell-based prion protein 5' UTR reporter, plate reader; inhibition, % at 2.5 µM; hit rate 48% among 1,100; in the data active = inhibition above about 54%; inconclusive = no clear call, values can overlap the other calls
Each line names hits and unclear results; the compound was inactive in the other large screens (follow-up assays come after a bar, where shown).

CCOC(=O)CCc1c(C)nc2c(c(C)nn2-c2ccccc2)c1C	none
C#CCOCCOCCOCCNc1nc(N2CCN(C(=O)C(C(C)C)n3cc(CCO)nn3)CC2)nc(N2CCN(C(=O)C(C(C)C)n3cc(CCO)nn3)CC2)n1 (stereo unspecified)	none (no result: FBA Mtb inh, PrPC TRFRET, PrP 5UTR inh, Y pestis TopoI, GDH-TPI inh)
COc1ccccc1NC(=O)CCCCCN1C(=O)c2cccc3cccc(c23)C1=O	none
O=C(Nc1cccc(C(=O)O)c1)Nc1ccc2c(c1)OCO2	PrP 5UTR inh 83.7 (no result: Mtb hypoxia inh) | PrP UTR cherry 73.3
O=C(NCc1nc2ccccc2[nH]1)C1=CC(c2coc3ccccc3c2=O)CC(OCc2ccc(CO)cc2)O1 (stereo unspecified)	none (no result: FBA Mtb inh, PrPC TRFRET, PrP 5UTR inh, Y pestis TopoI, GDH-TPI inh)
Cc1cc(C)c(C#N)c(SCc2nnc(-c3ccccc3)o2)n1	PrP 5UTR inh 68 (not shown: Mtb hypoxia inh) | PrP UTR cherry 67
CC1=C(C(=O)Nc2ccc(CC(=O)NCc3ccc(OC(C)C)cc3)cc2)SCCO1	PrP 5UTR inh 72 | PrP UTR cherry 87
CC(C)(O)/C=C/C(=O)[C@](C)(O)C1[C@H](O)C[C@@]2(C)C3CC=C4C(C[C@H](O)[C@@H](O)C4(C)C)[C@]3(C)C(=O)C[C@]12C (stereo partly specified)	PrP 5UTR inh 64.6 (no result: Mtb hypoxia inh, PrPC TRFRET) | PrP UTR cherry 74.9
COc1cccc(C=NNC(=O)CN2CC(c3ccccc3)CC2=O)c1O (stereo unspecified)	none (no result: FBA Mtb inh, PrPC TRFRET, PrP 5UTR inh, Y pestis TopoI, GDH-TPI inh)
COC(=O)C1=CO[C@@H](O[C@@H]2O[C@H](CO)[C@@H](O)[C@H](O)[C@H]2O)C2C1C=C[C@@]2(O)CO (stereo partly specified)	PrP 5UTR inh 76 | PrP UTR cherry inactive
O=C(NC1=NCCS1)C1COc2ccccc2O1 (stereo unspecified)	PrP 5UTR inh 72.1 | PrP UTR cherry 77.3
CCC1=C2CC[C@H]3C(=O)N(c4ccccc4)C(=O)[C@H]3[C@H]2[C@@]2(C)C(=NCc3ccccc3)OC(=O)N2C1=O	PrP 5UTR inh 75.6 (no result: Mtb hypoxia inh) | PrP UTR cherry inactive
Nc1ccc(Cn2ccc3c4c(N)nc(N)nc4ccc32)cc1	PrP 5UTR inh 62 (no result: Mtb hypoxia inh) | PrP UTR cherry inactive
COC(=O)CNC(=O)C12CC3CC(C1)CC(c1ccc(C)cc1)(C3)C2	PrP 5UTR inh 78 | PrP UTR cherry inactive
CC1CCN(C(=O)CSc2nnc(Cc3ccccc3)o2)CC1	none (no result: Mtb hypoxia inh)
COC(=O)C(CCSC)NC(=O)Nc1cc(C)ccc1C (stereo unspecified)	none (no result: FBA Mtb inh, PrPC TRFRET, PrP 5UTR inh, Y pestis TopoI, GDH-TPI inh)
CCOC(=O)c1c(SCCN2CCCC2)n(-c2ccccc2)c(=S)n(-c2ccccc2)c1=O	PrP 5UTR inh 65.1 (no result: Mtb hypoxia inh) | PrP UTR cherry inactive
CCOc1ccccc1C1CC(=O)Nc2cc3c(cc21)OCCO3 (stereo unspecified)	PrP 5UTR inh 56 | PrP UTR cherry 84
CCCNC(=O)N1C2CCC1C(C(=O)OC)=C(c1cccc(Cl)c1)C2 (stereo unspecified)	none (no result: FBA Mtb inh, PrPC TRFRET, PrP 5UTR inh, Y pestis TopoI, GDH-TPI inh)
COc1ccc(/C=C/C(=O)c2cc(F)ccc2OC(=O)c2ccccc2OC)cc1OC	none | PrP UTR cherry inconclusive
CC(CCN1CCc2nc(-c3ccccc3)c(-c3ccccc3)cc2C1)=NOC(C)c1cn(C(CO)Cc2ccccc2)nn1 (stereo unspecified)	none (no result: FBA Mtb inh, PrPC TRFRET, PrP 5UTR inh, Y pestis TopoI, GDH-TPI inh)
O=C(c1c[nH]c2ccc(S(=O)(=O)N3CCC4(CC3)OCCO4)cc2c1=O)N1CCOCC1	none
Cc1ccc(C(=O)NN=C/C=C/c2ccccc2)o1	none (no result: FBA Mtb inh, PrPC TRFRET, PrP 5UTR inh, Y pestis TopoI, GDH-TPI inh)
O=C(Nc1c(-c2cccs2)nc2ccccn12)c1ccccc1F	PrP 5UTR inh 82.1 | PrP UTR cherry inactive
Cc1cc(C(=O)CSc2nnc3ccccn23)c(C)n1-c1ccccc1	PrP 5UTR inh 66.8 | PrP UTR cherry 84.7
COc1ccc(C(C)=NNC(=O)CNC(=O)C(c2ccccc2)c2ccccc2)c(OC)c1	none (no result: FBA Mtb inh, PrPC TRFRET, PrP 5UTR inh, Y pestis TopoI, GDH-TPI inh)
CC1OC(OC2C=C3CCC4C(CCC5(C)C(c6ccc(=O)oc6)CCC45O)C3(C)CC2)C(O)C(OC2OC(CO)C(O)C(O)C2O)C1O (stereo unspecified)	PrP 5UTR inh 93 (no result: Mtb hypoxia inh) | PrP UTR cherry 92
COc1ccc(NC(=O)Cn2c(=O)n(CC3CCCO3)c(=O)c3cc(OC)c(OC)cc32)cc1OC (stereo unspecified)	PrP 5UTR inh 58 | PrP UTR cherry inactive
CCOC(=O)N1CCN(CC(=O)Nc2c(C(=O)OC)[nH]c3ccc(Cl)cc23)CC1	none
NC(=NOC(=O)CC1CCCCC1)c1ccc([N+](=O)[O-])cc1	none (no result: FBA Mtb inh, PrPC TRFRET, PrP 5UTR inh, Y pestis TopoI, GDH-TPI inh)
COc1ccccc1CCc1nnc(CCC(=O)N(C)Cc2cccc3ncccc23)o1	FBA Mtb inh 158.8, PrP 5UTR inh 57.7 | PrP UTR cherry inactive
Cc1ccc2nc(-c3ccc(NC(=S)NCCC(C)C)cc3)sc2c1	none
Cc1ccc(/C([O-])=C(/C(=S)NCc2ccc3c(c2)OCO3)[n+]2ccc(N(C)C)cc2)c(C)c1	PrP 5UTR inh 66.5 | PrP UTR cherry inactive
Fc1ccc(C=Nn2cnn(Cc3ccccc3Cl)c2=S)cc1	none (no result: FBA Mtb inh, PrPC TRFRET, PrP 5UTR inh, Y pestis TopoI, GDH-TPI inh)
CCOc1ncccc1C(=O)N1CCN(c2cccc(C)c2C)CC1	PrP 5UTR inh 70.0 | PrP UTR cherry 85.7
CCCCNC(=O)CCc1c(C)nc2c(c(C)nn2-c2ccccc2)c1C	none
CCOc1cc(C=NNC(=O)c2cc(C)[nH]n2)ccc1OC(=O)c1ccc([N+](=O)[O-])cc1	none (no result: FBA Mtb inh, PrPC TRFRET, PrP 5UTR inh, Y pestis TopoI, GDH-TPI inh)
Cc1nc2c(ccc3c([N+](=O)[O-])cccc32)c(C)c1C	PrP 5UTR inh 71 | PrP UTR cherry inactive
COC1C=CC=C(C)C(=O)NC2=CC(=O)C(N)=C(CC(C)CC(OC)C(O)C(C)C=C(C)C1OC(N)=O)C2=O (stereo unspecified)	PrP 5UTR inh 76.4 (no result: Mtb hypoxia inh) | PrP UTR cherry 82.2
CCOc1ccc(NC(=O)c2cc(S(=O)(=O)N3CCOCC3)cn2C)cc1	PrP 5UTR inh 50.7 | PrP UTR cherry inactive
CCCOc1ccccc1C1CC(=O)Nc2cc3c(cc21)OCCO3 (stereo unspecified)	PrP 5UTR inh 70 (no result: Mtb hypoxia inh, PrPC TRFRET) | PrP UTR cherry 80
COc1c2ccoc2nc2c(OC)c(O)ccc12	none (no result: Mtb hypoxia inh)
Cc1nn(-c2ccccc2)c(Cl)c1C(=O)NCCCCNC(=O)c1c(C)nn(-c2ccccc2)c1Cl	PrP 5UTR inh 74 | PrP UTR cherry inactive
CC(C)C(=O)Nc1nc2cc3c(cc2s1)OCO3	none
CC1CCc2c(sc(NC(=O)CSc3nnc(-c4ccccc4)o3)c2C#N)C1 (stereo unspecified)	none
CCOC(=O)C1=CN(CC2CCCCC2)CCC1=O	PrP 5UTR inh 84 | PrP UTR cherry inactive
C#CCNC(C)Cc1ccccc1 (stereo unspecified)	none (no result: FBA Mtb inh, PrPC TRFRET, PrP 5UTR inh, Y pestis TopoI, GDH-TPI inh)
CCOC(=O)c1ccc(C=C2c3ccccc3C(=O)N2c2ccccc2)cc1F	none (no result: FBA Mtb inh, PrPC TRFRET, PrP 5UTR inh, Y pestis TopoI, GDH-TPI inh)
COc1cc(OC)cc(-c2cc3nc(C)c(CCC(=O)O)c(C)n3n2)c1	PrP 5UTR inh 54.3 | PrP UTR cherry 57.0
